B2AR arrestin = beta2AR (human) beta-arrestin recruitment activity. Potency, µM (top dose mostly 46.1 µM), without a hit: at the top dose activation, actives largely listed as activators. beta-arrestin recruitment to beta2AR, cell-based reporter. AID 492947. P07550. 0.02% of 330,000 active;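 also: potency is read from the fitted curve at half-maximal effect; 0% = DMSO controls and full agonism = EC100 isoproterenol or metaproterenol; nearly all actives have a fitted effect of over 65% in size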
Target sequence (P07550 whole entry, looked up): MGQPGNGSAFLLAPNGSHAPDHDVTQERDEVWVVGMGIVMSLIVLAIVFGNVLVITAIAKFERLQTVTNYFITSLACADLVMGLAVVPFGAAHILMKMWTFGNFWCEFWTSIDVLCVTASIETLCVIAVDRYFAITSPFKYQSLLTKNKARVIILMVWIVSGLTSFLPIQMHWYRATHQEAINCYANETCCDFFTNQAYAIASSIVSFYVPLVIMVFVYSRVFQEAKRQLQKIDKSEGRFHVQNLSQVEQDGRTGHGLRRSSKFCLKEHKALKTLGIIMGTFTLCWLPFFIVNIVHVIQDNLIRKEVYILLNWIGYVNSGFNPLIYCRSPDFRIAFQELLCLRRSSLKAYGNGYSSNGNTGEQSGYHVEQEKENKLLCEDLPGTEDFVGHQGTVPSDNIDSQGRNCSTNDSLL
D3 ag = agonists of human D3 dopamine receptor. AID 652048. 0.58% of 410,000 active. max activation, %. D3R DiscoveRx beta-arrestin cells, luminescence, 90 min; in the data active = max activation above about 30%; also: 0% is about no effect
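Agonist mode: compounds and dopamine controls were applied to plated cells for 90 min at 37 degrees C after an overnight attachment at 1500 cells/well. Luminescent read-out followed 30 - 60 minutes at room temperature with DiscoveRx detection reagent.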
Integrin act MD = integrin-mediated muscular dystrophy alleviation activation; 0.064% of 350,000 active; alpha7betagal myoblasts, beta-gal FDG fluorescence, 48 h; Potency, µM (doses to about 38.3 µM), for the others: top-dose activation, actives largely listed as activators;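 also: potency is read from the fitted curve at half-maximal effect; 100% = response of the positive control SU9516; nearly all actives have a fitted effect of over 60% in size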
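Alpha7betagal+/- myoblasts (passage 13) were plated 16-24 hr, then exposed to compounds (1:260 dilution of DMSO stock) for 48 hours at 37C. After MPER lysis, β-galactosidase reporter activity was read as FDG fluorescence (ex 480/em 540) after 30 minutes.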
DRD3 antagonist = D3 dopamine receptor (human) antagonism; P35462; D3R cells, DiscoveRx beta-arrestin luminescence, antagonist mode; hits give low values; max response, negative = inhibition, %; 2.5% of 360,000 active; in the data active = max response below about -50%; inconclusive = no clear call, values can overlap the other calls; also: % is scaled to controls: 0 for no effect and ±100 for the full control effect
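Cells expressing the human receptor were seeded at 1500 cells/well, incubated overnight at 37 degrees C in 5% CO2, then exposed to library compounds with dopamine controls for 90 minutes at 37 degrees C before luminescent detection.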
mIDH1 inhibitor = blocks human mutant IDH1 R132H enzyme | IDH1-R132H enzyme, NADPH consumption, diaphorase/resazurin fluorescence | 0.093% of 390,000 active | O75874 | Potency, µM (highest dose often 76.6 µM), without a hit: top-dose activity change, negative = inhibition, hits mostly inhibitors; also: potency is read from the fitted curve at half-maximal effect; % is scaled to controls: 0 for no effect and ±100 for the full control effect; nearly all actives have a fitted effect of over 65% in size
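IDH1-R132H (0.5 ug/mL) preincubated 30 min with compound, then NADPH (0.016 mM) and alpha-KG (2 mM) added; 80 min at RT, pH 7.5. Remaining NADPH coupled via diaphorase/resazurin to fluorescence (540/590 nm); concentration-response curves normalized to no-enzyme control.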
The depositor's hits bear a star; ? = inconclusive; nt = no result shown; [ ] = another dose, or the depositor's remark. Most compounds without a hit are left out; they make up all but 2.9% or so of the library. Unless noted, calls follow the shape of the dose curve; as a rule, active = well fitted curve in the direction sought with a large enough effect; inconclusive = small, poorly fitted or top-dose-only effect, or another doubt; inactive = no such curve, though single readings can be large; an effect the other way counts as inactive or inconclusive.

SMILES	B2AR arrestin	D3 ag	Integrin act MD	DRD3 antagonist	mIDH1 inhibitor
NCCCC[C@H](NC(=O)[C@@H]1CCCN1C(=O)[C@@H]1CSSC[C@H](N)C(=O)N[C@@H](Cc2ccccc2)C(=O)N[C@@H](Cc2ccccc2)C(=O)N[C@@H](CCC(N)=O)C(=O)N[C@@H](CC(N)=O)C(=O)N1)C(=O)NCC(N)=O	nt	-2	nt	nt	nt
O=C(C1=C[C@H](c2ccccc2)C[C@H](OCc2ccc(CO)cc2)O1)N1CCN(Cc2ccccc2)CC1	0%	-35	-40%	-50*	12%
COc1ccccc1N1CCN(C(=O)CCc2c[nH]c3ccccc23)CC1	0%	-2	-13%	-6	7%
CCOc1ccc(C2C(C(N)=O)=C(C)Nc3nc(SCc4ccccc4)nn32)cc1 (configuration not stated)	nt	8	nt	nt	-13%
Cc1ccc(NC(=O)c2oc3c(c2C)-c2[nH]ncc2CC3)c(Cl)c1	nt	-18	nt	nt	17%
C#Cc1ccc([C@H]2C=C(C(=O)OCC=C)O[C@@H](OCC)[C@@H]2CCCO)cc1	0%	62*	-30%	64	-7%
CC(=O)c1ccc(OCC(O)CN2CCN(c3ccccn3)CC2)cc1 (configuration not stated)	0%	56*	19%	-55*	11%
CC(NNC(=S)N1CCN(c2ccccn2)CC1)c1nccc2ccccc12 (configuration not stated)	nt	-7	-48%	?	1%
COc1ccc(OC)c(NC(=O)N2CC3CCCN3c3ccccc32)c1 (configuration not stated)	nt	-22	nt	nt	4%
O=C(c1ccccc1F)N1c2nc(-c3ccco3)nn2C2(CCCCC2)[C@@H]2CCCC[C@@H]21	nt	-5	nt	nt	-22%
CCN(CC)C(=O)c1[nH]cnc1C(=O)NCC(=O)OCc1ccccc1	0%	39*	31%	45	0%
COc1ccccc1OCCOCCOc1ccc(C)cc1[N+](=O)[O-]	0%	0	-25%	7	3%
O=C(O)c1cc(-n2c(/C=C\c3ccc(F)cc3)nc3ccccc3c2=O)ccc1Cl	nt	5	nt	nt	-14%
Cn1c(CNS(=O)(=O)c2ccc(F)cc2)n[nH]c1=S	0%	1	6%	-9	-4%
CCc1cc(C(=O)N2CCOCC2)c(NC2=NS(=O)(=O)c3ccccc32)s1	-1%	2	-3%	-69*	-1%
COc1ccccc1C(=O)OCc1cc(=O)n2nc(C3CC3)sc2n1	nt	8	nt	nt	-10%
COc1ccc(C(CNC(=O)c2ccc(-c3nc4ccccc4s3)o2)N2CCCC2)cc1 (configuration not stated)	1%	-20	-36%	-83*	-15%
c1ccc(N2CCN(c3nnc(Cc4cccnc4)c4ccccc34)CC2)nc1	-4%	42*	-2%	7	3%
O=C(O)c1cc(O)c2c(c1)[C@H]([C@H]1c3cc(C(=O)O)cc(O)c3C(=O)c3c(O[C@@H]4O[C@H](CO)[C@@H](O)[C@H](O)[C@H]4O)cccc31)c1cccc(OC3O[C@H](CO)[C@@H](O)[C@H](O)[C@H]3O)c1C2=O (some centres not stated)	0%	0	nt	-13	-14%
COc1cc(OC)c(C2=NOC(C(=O)N3CCCc4ccccc43)C2)cc1Cl (configuration not stated)	0%	32*	-3%	5	-1%
CNCC/C=C1/c2ccccc2CSc2ccccc21	0%	0	-63%	-81*	2%
Cc1ccc(C)c(OCCCNCc2ccccc2)c1	0%	-6	-62%	-54*	9%
O=[N+]([O-])c1cccc(/C=N/n2cnnc2)c1O	-1%	-2	25%	-55*	-1%
O=C(CCC(=O)c1ccc(F)cc1)NCC1(N2CCCCC2)CCCCC1	-1%	-12	-17%	-88*	2%
CC(=O)Nc1ccc(OCC(O)CN2CCN(c3ccc(C)c(Cl)c3)CC2)cc1 (configuration not stated)	-1%	-32	-23%	-144*	5%
SMILES	B2AR arrestin	D3 ag	Integrin act MD	DRD3 antagonist	mIDH1 inhibitor
COc1ccccc1NS(=O)(=O)c1ccc(C)c(C(=O)NC2CCN(Cc3ccccc3)CC2)c1	-1%	-13	-9%	?	20%
CCCCn1c(=O)c(Cc2ccccc2)c(O)c2ccccc21	0%	-2	8%	10	15%
CCC(CC)NCc1ccc2c(c1)c1ccccc1n2CC	0%	-7	-68%	0	-3%
Cc1c(N=C2C=C(Br)C(=O)C(Br)=C2)c(=O)n(-c2ccccc2)n1C	1%	5	-6%	4	7%
Cc1ccc(OCC(O)CN2CCN(Cc3ccc4c(c3)OCO4)CC2)cc1C (configuration not stated)	-3%	-9	-9%	-16	1%
COc1ccc(NC(=O)c2oc3ccccc3c2NC(=O)COc2ccccc2OC)c(OC)c1	-1%	58*	6%	-1	1%
CCOc1ccccc1NC(=O)CSc1nnnn1Cc1ccccc1	0%	5	-16%	-59*	10%
Cn1c(=O)c2c(nc(SCCN3CCCCC3)n2Cc2ccc(Cl)cc2)n(C)c1=O	0%	1	-27%	-51*	-4%
Nc1ncnc2nc(SCc3ccc(Cl)cc3Cl)[nH]c12	0%	1	-5%	49	-2%
OC(CCCN1CCC(O)(c2ccc(Cl)cc2)CC1)c1ccc(F)cc1 (configuration not stated)	0%	-95	nt	-114*	-12%
CN(C)/C=N/c1nccc(-c2cccs2)n1	2%	-1	8.9µM*	11	11%
CCCC1=NN(C(=O)C(=O)Nc2ccc(Br)cc2)C(O)(C(F)(F)F)C1 (configuration not stated)	0%	-9	-19%	-56*	19%
CC(C)c1ccc(/C=N/Nc2cc(N3CCOCC3)nc(N3CCOCC3)n2)cc1	0%	-11	-49%	-2	5%
CC(C)c1ccc(S(=O)(=O)/N=C2/C=C(Sc3ncn[nH]3)C(=O)c3ccccc32)cc1	-1%	-6	-59%	-75*	20%
C=C1CC(COc2cc(=O)oc3ccccc23)(c2ccccc2)OC1=O (configuration not stated)	nt	-15	-56%	-114*	-10%
O=[N+]([O-])c1cccc(Cl)c1NCCNS(=O)(=O)c1ccc(Cl)cc1	-1%	8	-15%	2	10%
Cn1c(CN2CCCCC2)nc2cc(NS(=O)(=O)c3ccc(F)cc3)ccc21	-1%	-33	-12%	-73*	-2%
CC(C)C[C@@H](CO)N(Cc1ccccc1)S(=O)(=O)N(Cc1ccccc1)[C@H](CO)CC(C)C	0%	48*	-38%	129	5%
COc1ccccc1N1CCN(C(c2cc3ccc(C)cc3[nH]c2=O)c2nnnn2C2CCCC2)CC1 (configuration not stated)	0%	-9	2%[7.66 µM]	-70*	3%
CCCCCCNS(=O)(=O)c1ccc(OC)c(OC)c1	0%	32*	22%	17	-7%
C=CC(=O)N1C/C(=C/c2ccccc2)C(=O)/C(=C\c2ccccc2)C1	nt	-19	-45%	-62*	-6%
CCCCSc1nnc2nc(C)cc(C)n12	-1%	4	1%	-58*	3%
CCCn1c(=N)n(CC(=O)c2cccs2)c2ccccc21	0%	-6	-7%	-4	3%
CCCCNCCCOc1cccc(Cl)c1Cl	0%	-21	-32%	-81*	2%

Screens from PubChem.
